# Only some compounds are listed: those with a hit (about 6.2% of all), similar ones and a draw of the others.
# HCMV antiviral – inhibitors of human cytomegalovirus; AID 1259415; hit rate 4.5% among 410,000; activity change, negative = inhibition, % at 57.5 µM; HFF cells, HCMV-luciferase reporter, 72 h; hits give low values; in the data active means activity change below about -60%; inconclusive means no clear call, values can overlap the other calls; inactive means above about -39%
#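 Human foreskin fibroblasts infected with luciferase-reporter HCMV at MOI 1 PFU/cell, compounds at two doses. Luciferase measured 72 h post infection; normalized to buffer-only basal and Salinomycin (10uM) controls.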
# FMDV inh – antivirals against foot and mouth disease virus; Potency, µM (series often up to 57.9 µM), most hits filed as inhibitors; hit rate 1.2% among 410,000; FMDV antiviral cell-based qHTS; calls by dose curve; tested in HEK293T cells; further: read-out not given here; nearly all actives have a fitted effect of over 45% in size
# LASV entry inh – inhibitors of Lassa virus binding or cell entry | AID 540256 | Lassa virus pseudotype entry inhibition, cell reporter | Potency, µM (top dose mostly 37.9 µM), hits mostly inhibitors | hit rate 1.2% among 300,000; calls by dose curve; tested in HEK293 cells; further: nearly all actives have a fitted effect of over 50% in size
# MARV entry inh – inhibitors of Marburg virus binding or cell entry; Marburg virus pseudotyped entry inhibition, cell reporter; Potency, µM (highest dose often 37.8 µM), actives largely listed as inhibitors; hit rate 1.8% among 300,000; calls by dose curve; tested in HEK293 cells
# Hits are given with their value; i = inactive; ? = inconclusive; nt = no result shown; + = active, no number.
SMILES,HCMV antiviral,FMDV inh,LASV entry inh,MARV entry inh
CCOC(=O)c1c(-c2ccccc2)nc2c(C)cccn12,i,i,i,i
COc1ccc(-c2noc(N(C)CC(=O)Nc3cccc(C(F)(F)F)c3)n2)cc1,i,i,i,i
Cc1ccc(NC(=O)c2cc(C(C)(C)C)nn2Cc2ccccc2)cc1,?,i,2.8µM,?
O=C(CNc1cccc(S(=O)(=O)N2CCCC2)c1)Nc1ccc(C(F)(F)F)cc1,-69.2,i,?,?
CCc1cccc(C)c1Nc1c(-c2cccc(O)c2)nc2sccn12,?,i,i,i
Cc1cccc(Nc2nc(N)nc(CCl)n2)c1,-103.7,i,?,?
CC(=O)Nc1ccc(Nc2nc(-c3ccccc3)nc3ccccc23)cc1,-93.9,?,?,?
CCOC(=O)c1ccc(N2C(=O)c3n[nH]c(-c4cccs4)c3C2c2cccc(OC)c2)cc1 (centres undefined),-107,?,?,10µM
Cc1cccc(-c2nc3c4ccccc4nc(N4CCN(c5cccc(Cl)c5)CC4)n3n2)c1,-61.5,i,nt,?
O=C(O)CNC(=O)c1ccc(NS(=O)(=O)c2ccc3ccccc3c2)cc1,i,i,i,i
Cc1noc(C)c1-c1nc(Nc2ccncc2)c2ccccc2n1,nt,i,nt,nt
COc1ccc(/C=C/c2c([N+](=O)[O-])c(=O)n(C)c(=O)n2C)c(OC)c1OC,-65,?,?,?
N/C(=N\OC(=O)c1ccccc1Cl)c1ccncc1,-99,i,i,?
CNC(=O)CN(c1ccc(C23CC4CC(CC(C4)C2)C3)cc1)S(C)(=O)=O,-60,i,i,?
Cc1ccc(C)c(-n2nnc(-c3nc(-c4ccc(Cl)cc4)no3)c2N)c1,i,i,i,nt
CC(Nc1nc(-c2ccc(F)cc2)cs1)c1nc2cc(Cl)c(N3CCCCC3)cc2n1CCOCCO (centres undefined),i,?,nt,nt
CCOC(=O)c1c(Nc2ccc(C)cc2)nnc(-c2ccccc2)c1-c1ccccc1,i,i,i,i
COc1ccc(C(=O)Nn2c(SCC(=O)c3ccc(Cl)cc3)nc3ccccc3c2=O)cc1,i,i,?,?
NC(=S)N/N=C/c1ccccc1OC(=O)c1cc2ccccc2oc1=O,+,i,nt,nt
Cc1ccc(C(=O)N2CCC(n3nccc3NC(=O)C3CCOC3)CC2)cc1 (centres undefined),i,i,i,i
COc1ccc(-n2c(SCC(=O)Nc3ccc(NC(C)=O)cc3)nc3ccccc3c2=O)cc1,i,i,nt,nt
Cc1ccc2nc(N/N=C/c3ccccc3C#N)nc(-c3ccccc3)c2c1,?,i,?,13µM
CN(C)C(=O)C(CCN1CCC(O)(c2ccc(Cl)cc2)CC1)(c1ccccc1)c1ccccc1,i,i,4.1µM,4.1µM
Cc1ccccc1NC(=S)N1CCCN(Cc2ccc(F)cc2)C1,i,i,nt,nt
Cc1noc2ncnc(Sc3ccc(Cl)cc3)c12,-79.2,?,i,?
SMILES,HCMV antiviral,FMDV inh,LASV entry inh,MARV entry inh
CC(S(=O)(=O)c1ccccc1)S(=O)(=O)c1ccccc1,i,i,nt,nt
CCCN1CCc2c(sc(NC(=O)CCS(=O)(=O)c3ccccc3)c2C(N)=O)C1,-92,i,i,i
O=C1c2ccccc2S(=O)(=O)c2cc(N3CCN(C(=O)c4ccccc4)CC3)ccc21,i,40µM,nt,nt
CN(C)CCNCc1ccc(OC2CCCC2)cc1,i,i,i,?
Cc1ccc(-c2noc(CSc3nnc(Cc4ccccc4)n3-c3cccc(C)c3)n2)cc1,i,?,?,?
Cc1ccc(C)c(NC(=O)CCN2CCOCC2)c1,i,i,i,?
COC(=O)CCN(C1CCCCC1)S(=O)(=O)c1ccc(S(=O)(=O)NC2CCCCC2)cc1,?,i,i,?
O=C(Nc1ccccc1)N1CC[C@@]2(CCCN(C(=O)c3cnccn3)C2)C1,nt,i,nt,nt
CCCC(C(=O)NC1CCCC1)N(Cc1ccccc1Cl)C(=O)c1snc(C(N)=O)c1N (centres undefined),?,i,i,10µM
Cc1ccc(NC(=S)N2CCN(Cc3ccc4c(c3)OCO4)CC2)c(C)c1,?,i,i,i
O=C(c1ccc([N+](=O)[O-])s1)N1CCN(c2ccccc2)CC1,-96,i,nt,i
CCN(CC)S(=O)(=O)c1ccc(C(=O)NCc2cccs2)cc1,i,i,2.91µM,i
O=C(c1cccn2c(=O)c3cc(Cl)ccc3nc12)N1CCC2(CC1)OCCO2,i,i,i,i
CC(NCCC(c1ccccc1)c1ccccc1)c1ccccc1 (centres undefined),i,i,23.1µM,?
CSc1ccc(C(=O)C2CCCN(C(=O)CCc3c(C)nn(C)c3C)C2)cc1 (centres undefined),-63,?,?,?
CNC[C@H]1Oc2c(NC(=O)c3ccc(-c4nccs4)cc3)cccc2C(=O)N([C@@H](C)CO)C[C@@H]1C,i,i,nt,nt
CCC(=O)Nc1ccc(CCC(=O)N2CCCC2)cc1,i,i,nt,nt
COc1cc2c(cc1NC(=O)CN1CCN(S(=O)(=O)c3ccccc3F)CC1)oc1ccccc12,i,i,i,?
Cc1cccc(-n2nnnc2S(C)(=O)=O)c1,-108,25µM,?,nt
O=C(NCc1ccc2c(c1)OCO2)NC1CCCCC1,i,i,i,i
CCN(CC)C(=O)C1=C(C)N(CCCOC)C(=O)C(CC(=O)NC2CCCCC2)C1 (centres undefined),i,i,nt,nt
COC(=O)c1cc(OC)c(OC)cc1NC(=S)Nc1cccc(C(C)=O)c1,i,i,i,i
Cc1ccc(/C=C(/NC(=O)c2ccccc2)C(=O)NCCc2c[nH]c3ccccc23)o1,i,i,i,i
CCOc1ccc(C(=O)NCC(=O)OC2CCOC2=O)cc1OCC (centres undefined),i,i,i,i
Cc1nccn1CC(O)COc1ccc(Cl)cc1Cl (centres undefined),i,0.447µM,i,i
SMILES,HCMV antiviral,FMDV inh,LASV entry inh,MARV entry inh
CC(SCc1ccccc1)C(=O)N/N=C/c1ccc(OCC(=O)NCc2ccco2)cc1 (centres undefined),i,13µM,?,?
COc1cc(/C=N/NC(=O)CCNC(=O)c2ccccc2Cl)ccc1O,i,i,i,i
COc1cccc(/C=C2\Oc3ccc(O)cc3C2=O)c1O,i,11µM,?,?
CC(C)Oc1cccc(C(=O)C2CCCN(Cc3ccc(Oc4ncccn4)cc3)C2)c1 (centres undefined),?,?,i,?
CCN(CC)S(=O)(=O)c1cccc(C(=O)N[C@H](C(=O)NCc2ccc(Cl)cc2)C(C)C)c1,i,?,12.6µM,10µM
O=C(N/N=C/c1cc(Br)cc(Br)c1O)c1cccc(N2CCCC2=O)c1,-99,i,?,?
O=C(Nc1ccc(-c2nc3cccnc3s2)cc1)c1cccnc1Cl,i,i,3.5µM,?
CCn1c(SCC(=O)Nc2ccc(C)cc2)nc(O)cc1=O,i,i,i,i
COc1ccc(/C=C(/C#N)C(=O)Nc2cccc(C)c2C)cc1C(=O)O,i,i,i,i
N#Cc1c(Nc2ccccc2)sc(C(=O)c2ccccc2)c1N,i,i,i,i
CC(=O)c1ccc(N2C(=O)N(Cc3ccccc3C#N)c3ccccc3S2(=O)=O)cc1,i,i,i,nt
Cc1ccc(CNC(=O)c2ccc3c(c2)nc(C)n3-c2cccc(F)c2)cc1,-77,i,i,nt
Cc1cc(O)c(C(C)C)cc1C1(c2cc(C(C)C)c(O)cc2C)OC(=O)c2ccccc21,-103,?,?,?
Cc1ccc(NC(=O)Nc2cccc(C)n2)cc1,i,i,i,nt
S=c1[nH]nc(COc2ccccc2)n1/N=C/C=C/c1ccccc1,i,i,?,i
COc1c(N2CCN[C@H](C)C2)c(F)cc2c(=O)c(C(=O)O)cn(C3CC3)c12,nt,i,nt,nt
COc1ccc(-c2cc(-c3n[nH]c(=S)n3-c3ccccc3OC)[nH]n2)cc1,i,i,i,?
O=C(Nn1c(O)c(C=C2N=c3ccccc3=N2)sc1=S)c1ccccc1Cl,-91,i,?,i
CC(NC(=O)COC(=O)CCNC(=O)c1ccco1)C12CC3CC(CC(C3)C1)C2 (centres undefined),i,i,i,i

# High-throughput results from PubChem BioAssay.
